Where “and” joins values, the source holds several entries; their conditions need not be identical. Identical values can stand only once. Records with an inconclusive call do not appear. Calls of active or inactive are those of the source. Calls come from the whole dose curve; as a rule, active = well fitted curve in the direction sought with a large enough effect; inconclusive = small, poorly fitted or top-dose-only effect, or another doubt; inactive = no such curve, though single readings can be large; an effect the other way counts as inactive or inconclusive. Peptide text beside a SMILES is read from it. * marks the point of attachment. AMC = Cc1cc(=O)oc2cc(N*)ccc12; Cbz = O=C(OCc1ccccc1)*
Experiments:
[1] = target: Cellular tumor antigen p53 (Homo sapiens) (UniProt P04637); assay: Primary qHTS for small molecule compounds that upregulate eGFP-tagged delta133p53alpha (in N-terminal) cells. (AID 2060322); settings: NCI-H358 eGFP-delta133p53alpha fluorescence, 24 h; activation: stronger effect = higher value;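 note: cells pre-induced with doxycycline then dosed without doxycycline; series mostly up to about 56 µM; 0% = DMSO vehicle and 100% = reference activator; nearly all actives have a fitted effect of over 75% in size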
How it was run: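 NCI-H358 cells pre-induced 24 h with 10 ng/ml doxycycline for eGFP-delta133p53alpha, plated dox-free and exposed 24 h at 37C to titrated compounds. Fixed, Hoechst-stained; gated GFP peak intensity by laser scanning cytometry, normalized to DMSO (0%) and 57.5 uM 5-azacytidine (100%).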

[2] = target: Aldehyde dehydrogenase, mitochondrial (Homo sapiens) (UniProt P05091); assay: qHTS for Inhibitors of the Aldehyde Dehydrogenase Family (ALDH2) Primary screen (AID 2061308);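 note: plate controls were vehicle for no effect and reference inhibitor for full effect; nearly all actives have a fitted effect of over 55% in size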
[3] = target: Retinaldehyde dehydrogenase 3 (Homo sapiens) (UniProt P47895); assay: qHTS for Inhibitors of the Aldehyde Dehydrogenase Family (ALDH1A3) Primary screen (AID 2061315);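 note: plate controls were DMSO vehicle for no effect and reference inhibitor for full effect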

Cellular tumor antigen p53 (Homo sapiens), sequence (P04637 whole entry, looked up): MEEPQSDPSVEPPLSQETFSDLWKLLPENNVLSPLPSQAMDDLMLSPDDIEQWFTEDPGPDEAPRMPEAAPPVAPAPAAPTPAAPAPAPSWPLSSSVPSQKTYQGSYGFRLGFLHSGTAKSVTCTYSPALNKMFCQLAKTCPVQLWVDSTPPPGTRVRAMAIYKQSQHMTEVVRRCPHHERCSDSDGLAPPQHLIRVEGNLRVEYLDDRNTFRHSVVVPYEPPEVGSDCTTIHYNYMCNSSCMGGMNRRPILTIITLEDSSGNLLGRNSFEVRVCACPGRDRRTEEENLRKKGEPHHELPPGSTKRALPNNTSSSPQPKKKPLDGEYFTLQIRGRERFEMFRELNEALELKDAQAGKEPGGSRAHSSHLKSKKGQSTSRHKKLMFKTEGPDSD

CC1=C2C3OC(=O)C(C)C3(O)CCC2(C)CCC1=O (stereo unspecified)
inactive: activation [1] -20.5% | Potency [2] | Potency [3]

CC1(C)CC[C@]2(C(=O)O[C@@H]3O[C@H](CO)[C@@H](O)[C@H](O)[C@H]3O)CC[C@]3(C)C(=CCC4[C@@]5(C)CC[C@H](O[C@@H]6O[C@H](C(=O)O)[C@@H](O)[C@H](O)[C@H]6OC6OC(CO)C(O)C(O)C6O)C(C)(C)C5CC[C@]43C)[C@@H]2C1 (stereo partly specified)
inactive: activation [1] -5.36% | Potency [2] | Potency [3]

CC(=O)O[C@H]1[C@@H](O)[C@H](O[C@H]2[C@@H]3C=CO[C@@H](O[C@H]4O[C@@H](CO)[C@H](O)[C@@H](O)[C@@H]4O)[C@@H]3[C@@]3(CO)O[C@@H]23)O[C@@H](C)[C@@H]1OC(=O)/C=C/c1ccccc1
inactive: activation [1] -17.9% | Potency [2] | Potency [3]

CCC[C@@H]1C[C@@H](C(=O)N[C@@H]([C@H]2O[C@H](SC)[C@H](OP(=O)(O)O)[C@@H](O)[C@H]2O)[C@H](C)Cl)N(C)C1
inactive: activation [1] 13.4% | Potency [2] | Potency [3]

O=C(C1=CCN2c3c(cccc31)OC[C@H]2CN1CCOCC1)c1cccc2ccccc12
inactive: activation [1] 27.7% | Potency [2] | Potency [3]

C/C=C(/COC(=O)/C(C)=C/C)C(=O)OC(CC)c1ccc(OC)c(OC)c1 (stereo unspecified)
inactive: activation [1] -15.2% | Potency [2] | Potency [3]

COc1ccc(C2(O)c3ccccc3NC(=O)C2OC)cc1 (stereo unspecified)
inactive: activation [1] -2.29% | Potency [2] | Potency [3]

COc1cc(C)c(C(=O)OC2C(C)OC(OC3CCC(C)C4C3C=C(C)C3/C(C)=C\CC/C(C)=C/C5(C)C=C(C(=O)O)C(C)CC56OC(=O)/C(=C(\O)C34C)C6=O)C(O)C2O)c(OC)c1 (stereo unspecified)
inactive: activation [1] 10.7% | Potency [2] | Potency [3]

C=C1CC[C@H]2[C@@H](/C=C(\C)C(=O)[C@@]3(OC(C)=O)C[C@H](C)[C@H](OC(C)=O)[C@@H]3[C@H]1OC(C)=O)C2(C)C
inactive: activation [1] -20.6% | Potency [2] | Potency [3]

C=C1CCC2C(C(C)(C)O)CCC2(C)CC(O)C(=C)CCC1O (stereo unspecified)
inactive: activation [1] -12.5% | Potency [2] | Potency [3]

O=C(O)CC(CCc1ccccc1)OC1OC(CO)C(O)C(O)C1O (stereo unspecified)
inactive: activation [1] 3.57% | Potency [2] | Potency [3]

Cc1ccc(Nc2nnc(-c3ccc([N+](=O)[O-])cc3)o2)cc1Cl
inactive: activation [1] 9.82% | Potency [2] | Potency [3]

Cc1cc(=O)oc2cc(NC(=O)[C@H](CCC(=O)O)NC(=O)[C@H](CC(C)C)NC(=O)[C@H](CC(C)C)NC(=O)OCc3ccccc3)ccc12 (Cbz-Leu-Leu-Glu-{AMC})
inactive: activation [1] 2.33% | Potency [2] | Potency [3]

Cc1ccn(-c2cc(Cl)ccc2[C@@H](Oc2cc(-c3ccc(C[C@H](N)C(=O)O)cc3)nc(N)n2)C(F)(F)F)n1
inactive: activation [1] -7% | Potency [2] | Potency [3]

CC(=O)O[C@@H]1CC2C(/C=C(\C)C(=O)[C@@]3(O)C[C@@H](C)[C@H](OC(=O)c4ccccc4)C3/C=C/1C)C2(C)C (stereo partly specified)
inactive: activation [1] -10.7% | Potency [2] | Potency [3]

CC1=C2C(=O)C=C(CO)C2C2OC(=O)C(CS(=O)(=O)O)C2C(OC(=O)Cc2ccc(O)cc2)C1 (stereo unspecified)
inactive: activation [1] -22.1% | Potency [2] | Potency [3]

C/C=C/C=C/C=C/C(=O)OC1C=C(C=O)C(O)(C(=O)O)C2(C)CCCC(C)(C)C12 (stereo unspecified)
inactive: activation [1] -9.92% | Potency [2] | Potency [3]

CC(=O)NCCCCn1c2c(c3ccccc31)C(=O)NCC2
inactive: activation [1] -13.4% | Potency [2] | Potency [3]

CC1=C[C@H]2[C@@H](CC1=O)[C@H](C)C[C@H](O)[C@H]2C(C)C
inactive: activation [1] 10.7% | Potency [2] | Potency [3]

CC(C)=CCC/C(C)=C/CC/C(C)=C/COC1OC(COC2OCC(OC3OCC(O)C(O)C3O)C(O)C2O)C(O)C(OC2OC(C)C(OC3OC(C)C(OC4OCC(OC5OC(C)C(O)C(O)C5O)C(O)C4O)C(O)C3O)C(O)C2O)C1O (stereo unspecified)
inactive: activation [1] 4.58% | activity change, negative = inhibition [2] 7.18% [at 11.2 µM] | activity change, negative = inhibition [3] -4.87% [at 11.2 µM]

O=C(CCCN1CC=C(n2c(=O)[nH]c3ccccc32)CC1)c1ccc(F)cc1
inactive: activation [1] 17.5% and 4.33% | Potency [2] | Potency [3]

CC1=C(C)C(=O)OC(C(C)C2C(O)CC3C4C5OC5C5(O)CC(OC6OC(CO)C(OC7OC(C)C(O)C(O)C7O)C(O)C6O)CC(O)C5(C)C4CCC32C)C1 (stereo unspecified)
inactive: activation [1] -6.87% | Potency [2] | Potency [3]
